SMILES strings stand for the structures. About 580 (24%) of roughly 2,400 compounds were called active.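 How the source made its calls: active means activity change at or above the mean plus 3 SD of buffer wells without dofetilide, per plate; inactive means the rest.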 Only a sample is shown.

This assay deals with Potassium voltage-gated channel subfamily KQT member 2 (Rattus norvegicus) (UniProt O88943). As to the kind of experiment: rat KCNQ2 channel activation by compounds alone, confirmation, counter-screen for hERG block protector project, cell-based, CHO, FluxOR thallium flux (AID 1942).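 Further: normalized value minus buffer-control mean plus three SD of buffer wells.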 To be noted: CHO-KCNQ2 cells, FluxOR thallium flux fluorescence; at 10 µM; hits give high values. For orientation: A counterscreen serves to expose hits that act by an unwanted route or on another target.
Chain of Potassium voltage-gated channel subfamily KQT member 2 (Rattus norvegicus) (O88943 whole entry, looked up): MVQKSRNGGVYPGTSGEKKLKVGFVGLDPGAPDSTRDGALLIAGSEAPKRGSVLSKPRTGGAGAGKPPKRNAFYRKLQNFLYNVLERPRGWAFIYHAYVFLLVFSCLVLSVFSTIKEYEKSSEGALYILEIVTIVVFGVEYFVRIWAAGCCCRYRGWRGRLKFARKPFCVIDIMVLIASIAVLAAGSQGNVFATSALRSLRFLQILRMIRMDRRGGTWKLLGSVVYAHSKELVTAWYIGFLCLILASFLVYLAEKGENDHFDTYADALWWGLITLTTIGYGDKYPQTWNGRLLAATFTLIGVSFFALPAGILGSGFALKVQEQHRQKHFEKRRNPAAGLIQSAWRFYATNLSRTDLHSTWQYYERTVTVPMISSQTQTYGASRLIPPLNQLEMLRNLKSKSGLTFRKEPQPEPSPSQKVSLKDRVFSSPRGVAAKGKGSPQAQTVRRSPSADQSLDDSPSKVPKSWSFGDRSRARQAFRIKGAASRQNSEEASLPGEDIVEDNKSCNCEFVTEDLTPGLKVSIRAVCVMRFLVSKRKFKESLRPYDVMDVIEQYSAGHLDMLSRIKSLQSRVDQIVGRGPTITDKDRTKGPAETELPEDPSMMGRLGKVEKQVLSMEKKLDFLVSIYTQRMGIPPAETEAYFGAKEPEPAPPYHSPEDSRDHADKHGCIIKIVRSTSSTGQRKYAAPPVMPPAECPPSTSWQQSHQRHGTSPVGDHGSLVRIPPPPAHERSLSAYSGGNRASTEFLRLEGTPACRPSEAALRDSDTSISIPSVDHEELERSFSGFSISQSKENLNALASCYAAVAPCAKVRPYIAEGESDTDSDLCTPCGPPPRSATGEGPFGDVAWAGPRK
`Cc1nn(Cc2ccccc2)c2c1C(c1cccnc1)C(C#N)=C(N)O2` (stereo not drawn): the activity change, less the hit threshold is -10.8% (inactive).

As to `C/C(=N\NC(=S)Nc1cccc(C)c1)c1ccco1`, the activity change, less the hit threshold was -13.9% (inactive).

For `COC(=O)c1sc(NC(=S)NC(=O)c2ccccc2F)nc1C`, the activity change, less the hit threshold is 11.7% (active).

As to `O=C(NC(=S)Nc1nc(-c2ccc([N+](=O)[O-])cc2)cs1)c1ccco1`, the activity change, less the hit threshold was 20.1% (active).

`O=C(NC(=S)NCc1ccccc1)c1cccs1`: the activity change, less the hit threshold is 5.6% (active).

In the case of `Nc1nc2c(s1)CCCCCCCCCC2`, the activity change, less the hit threshold is -3% (inactive).

Turning to `S=C(N/N=C/c1cccc2ccccc12)Nc1cccc(Cl)c1`, the activity change, less the hit threshold is -17.2% (inactive).

In the case of `CCC(Cc1ccccc1)n1c(=S)[nH]c2ccccc2c1=O` (stereo not drawn), the activity change, less the hit threshold is -14% (inactive).

In the case of `CCCCNC(=S)NC(=O)c1ccc([N+](=O)[O-])cc1`, the activity change, less the hit threshold was 22.9% (active).

Take `CCCCCn1c(=S)[nH]c2ncccc2c1=O`: the activity change, less the hit threshold is 17.1% (active).

On to `CCCn1c(SC(C)C(=O)N2CCOCC2)nc2ccc(Br)cc2c1=O` (stereo not drawn), for which the activity change, less the hit threshold was -15.9% (inactive).

On to `O=C(C1CCN(S(=O)(=O)c2cc(Cl)ccc2Cl)CC1)N1CCOCC1`, for which the activity change, less the hit threshold was -26% (inactive).

For `Cc1ccc(C(=O)NNC(=S)NC(=O)c2ccc(Cl)cc2)cc1`, the activity change, less the hit threshold was -28.7% (inactive).

On to `CCc1ccc(OCC(=O)Nc2ncn[nH]2)cc1`, for which the activity change, less the hit threshold was -16.1% (inactive).

Regarding `O=C(COc1ccc(C(=O)c2ccccc2)cc1)Nc1cccnc1`, the activity change, less the hit threshold was -35% (inactive).

Regarding `O=c1c(-c2ccccc2)nc(-c2ccccc2)cn1O`, the activity change, less the hit threshold is 65.1% (active).

In the case of `COCCNC(=O)C1CC(=O)N(c2ccc(OC)cc2)C1c1ccc(OC)cc1` (stereo not drawn), the activity change, less the hit threshold is -16.8% (inactive).

Turning to `O=C(Nc1cccc(Br)c1)C1CCCC1`, the activity change, less the hit threshold was -12.2% (inactive).

In the case of `COc1cccc2cc(-c3nc4ccccc4[nH]3)c(=O)oc12`, the activity change, less the hit threshold is -23.9% (inactive).

For the compound `Cc1sc2ncnc(SCC(=O)c3ccc(O)cc3O)c2c1C`, the activity change, less the hit threshold was 2.9% (active).

As for `CN1C(=O)CSc2ccc(NC(=O)N3CCc4ccccc43)cc21`, the activity change, less the hit threshold is -21.5% (inactive).

With `COc1ccc(NC(=S)Nc2ccccn2)cc1`, the activity change, less the hit threshold was -16.1% (inactive).

Turning to `CC(=O)c1c(C)c2c(n1CCN(C)C)CCCC2`, the activity change, less the hit threshold was -11.1% (inactive).

In the case of `Cc1ccc(C(=O)N2CCN(c3ccccc3)CC2)cc1S(=O)(=O)N1CCCC1`, the activity change, less the hit threshold was 1.9% (active).

Consider `O=C(O)c1cccc2cc(-c3ccccc3)oc(=O)c12`, for which the activity change, less the hit threshold was -17.7% (inactive).

As to `CCC1(C)CC2(CCCN(CCC(=O)c3ccccc3)C2)CCO1` (stereo not drawn), the activity change, less the hit threshold is -25% (inactive).

In the case of `Fc1ccc(-n2cc(-c3ccccc3)c3c(=S)nc[nH]c32)cc1`, the activity change, less the hit threshold was -9.7% (inactive).

Take `O=C(NC(=S)Nc1ccccc1Cl)c1csnn1`: the activity change, less the hit threshold was 71.3% (active).

For the compound `C=CCn1c(SCC(=O)NCC2CCCO2)nnc1-c1ccccc1` (stereo not drawn), the activity change, less the hit threshold is -13% (inactive).

As to `COc1cccc(C(=O)Nc2cccc(-c3ccc(N4CCOCC4)nn3)c2)c1`, the activity change, less the hit threshold was -17.8% (inactive).

On to `CCOC(=O)c1c(C)cccc1OCC(N)=O`, for which the activity change, less the hit threshold was -12.7% (inactive).

On to `O=C(O)c1ccc2c(c1)C(=O)N(c1cc([N+](=O)[O-])ccn1)C2=O`, for which the activity change, less the hit threshold was -1.1% (inactive).

As to `Oc1ccc(N=Nc2ccccc2-c2nn[nH]n2)c(O)c1`, the activity change, less the hit threshold is -0.7% (inactive).

Turning to `Cc1ccc2c(c1)c1c(n2CC(O)Cn2nc(C)c(Br)c2C)CCCC1` (stereo not drawn), the activity change, less the hit threshold is -17.5% (inactive).

Take `CCOCCCNC(=O)C(NC(=O)Cc1cccs1)c1ccc(C)cc1` (stereo not drawn): the activity change, less the hit threshold is -21.4% (inactive).

Consider `CCOc1ccc2nc(N3C(=O)/C(=C/c4ccccc4)NC3=S)sc2c1`, for which the activity change, less the hit threshold is -26.6% (inactive).

Turning to `CCOC(=O)c1c(C)[nH]c(C)c1S(=O)(=O)N1CCCCC1`, the activity change, less the hit threshold is -11% (inactive).

`Cc1[nH]n(-c2ccccc2)c(=O)c1N=Nc1ccc(C(N)=O)cc1`: the activity change, less the hit threshold is -25.6% (inactive).

As to `O=C(COc1ccc(Cl)cc1Cl)NC(=S)Nc1ccccc1C(=O)O`, the activity change, less the hit threshold is -12.7% (inactive).

With `COc1ccc(N2CC(C(=O)OCC(=O)Nc3ccccc3C)CC2=O)cc1` (stereo not drawn), the activity change, less the hit threshold was -5.6% (inactive).

`COC(=O)c1ccc(C2C(C#N)=C(N)Oc3cc(O)ccc32)cc1` (stereo not drawn): the activity change, less the hit threshold is -8.7% (inactive).

Regarding `Cc1ccc(/C=N/NC(=O)c2cc(C)oc2C)o1`, the activity change, less the hit threshold is -17.8% (inactive).

As to `C=CCN1C(=O)C(Cc2ccc(OCC)cc2)SC1=Nc1ccc(C(=O)O)cc1` (stereo not drawn), the activity change, less the hit threshold was -15.5% (inactive).

As to `CN(Cc1ccccc1)C1CCN(Cc2ccccc2[N+](=O)[O-])CC1`, the activity change, less the hit threshold was -15.5% (inactive).

As to `O=C(CSc1nc2ccc(NC(=O)c3ccccc3C(=O)O)cc2s1)Nc1c(Cl)cccc1Cl`, the activity change, less the hit threshold is -7.3% (inactive).

Take `Cc1cc(-c2cccc(Br)c2)c(C#N)c(N)n1`: the activity change, less the hit threshold was -13.8% (inactive).

For the compound `COc1cccc(NC(=O)c2cncs2)c1`, the activity change, less the hit threshold was -22.6% (inactive).

Turning to `CCC1=NN(C(=O)c2ccc(Cl)cc2)C(O)(c2ccc(C)cc2)C1` (stereo not drawn), the activity change, less the hit threshold is -12.6% (inactive).

Regarding `COc1ccccc1C(=O)COC(=O)c1ccc(-n2cnnn2)cc1`, the activity change, less the hit threshold is -14.7% (inactive).

Consider `O=C(NC(=S)N1CCN(c2ccc(Cl)cc2[N+](=O)[O-])CC1)c1cccs1`, for which the activity change, less the hit threshold was 2.3% (active).

For `CCOc1ccccc1NC(=S)NC(=O)c1ccco1`, the activity change, less the hit threshold is -5.9% (inactive).

Turning to `COc1ccc(/C=C2\SC(c3ccc(C)cc3)=NC2=O)cc1OC`, the activity change, less the hit threshold is -17.7% (inactive).

In the case of `O=C(NCC1CCCCC1)c1cccnc1Cl`, the activity change, less the hit threshold was -17.7% (inactive).

Regarding `O=C(O)CSc1nc2ccccc2nc1Cc1ccccc1F`, the activity change, less the hit threshold was 1.3% (active).

As for `CC(C)Oc1cccc(C(=O)N2CCCC2)c1`, the activity change, less the hit threshold is -14% (inactive).

On to `Fc1cccc(/C=N/Nc2ccc3ccccc3n2)c1`, for which the activity change, less the hit threshold was -17.9% (inactive).

With `CCCOc1ccc(C(=O)N(CC(C)C)c2c(N)n(Cc3ccccc3)c(=O)[nH]c2=O)cc1`, the activity change, less the hit threshold is -17.9% (inactive).

Consider `CC(NC(=O)CCNC(=O)c1ccco1)c1ccc(F)cc1` (stereo not drawn), for which the activity change, less the hit threshold was -12.9% (inactive).

As for `CCCCc1cc(=O)oc2c(C)c(OCC(=O)NCc3ccccn3)ccc12`, the activity change, less the hit threshold was -13.4% (inactive).

`CC1CCc2c(sc3[nH]c(=S)n(C)c(=O)c23)C1` (stereo not drawn): the activity change, less the hit threshold is 72.5% (active).

`COc1ccccc1C(=O)NNC(=O)C(=O)Nc1ccc(C)cc1`: the activity change, less the hit threshold was 132% (active).

Turning to `CC(Oc1ccccc1F)C(=O)NC1CCS(=O)(=O)C1` (stereo not drawn), the activity change, less the hit threshold was -17.8% (inactive).

In the case of `CC12CCC(C(=O)NCc3ccc4c(c3)OCO4)(CC1=O)C2(C)C` (stereo not drawn), the activity change, less the hit threshold is -5.5% (inactive).

(Values after PubChem BioAssay AID1942 (Johns Hopkins Ion Channel Center, 2009).)
